Test results as given in PubChem BioAssay.
The source made the active and inactive calls.

Columns and labels:
[1] = small molecules captured by biotinylated probe aFSTL3 – biochemical, small-molecule microarray, fluorescence 635/667, stem cell growth factor project, primary screen (AID 1064); conditions: higher = more signal;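 also: measures binding of the biotinylated anti-FSTL3 antibody to printed compounds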
[2] = binders from COS7 lysate, DM2A8 probe, primary screen, torsin A project, cell lysate, small-molecule microarray, fluorescence 635/667 (AID 1065); conditions: higher = more signal, COS7 lysate expressing mutant human TOR1A
[3] = small molecules captured by biotinylated probe aFGF2 – biochemical, small-molecule microarray, fluorescence 635/667, stem cell growth factor project, primary screen (AID 1067); conditions: higher = more signal;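 also: measures binding of biotinylated aFGF2 protein to printed compounds on slides; z-score merges feature fluorescence and signal-to-noise across triplicate slides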
[4] = small molecules captured by biotinylated probe aFGF10 – biochemical, small-molecule microarray, fluorescence 635/667, stem cell growth factor project, primary screen (AID 1071); conditions: higher = more signal;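 also: score merges 667 nm spot intensity and signal to noise from triplicate slides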
[5] = target: Neurogenic locus notch homolog protein 2 (Homo sapiens) (UniProt Q04721); test: small molecules binding Notch2 protein – biochemical, small-molecule microarray, 635 nm fluorescence, stem cell growth factors, primary screen (AID 1073); conditions: higher = more signal
[6] = target: Pro-neuregulin-1, membrane-bound isoform (Homo sapiens) (UniProt Q02297); test: small molecules binding neuregulin-1 protein – biochemical, small-molecule microarray, fluorescence 635/667, psychiatric disease protein project, primary screen (AID 1075); conditions: NRG1 binding, 635 nm fluorescence, higher = more signal;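 also: score combines 667 nm spot fluorescence with signal to noise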
[7] = tested on: Neuregulin-1 EGF-like domain; test: small molecules binding NRG1 EGF domain – biochemical, small-molecule microarray, 635 nm fluorescence, primary screen (AID 1081); conditions: higher = more signal;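 also: binding of the protein to compounds printed on small-molecule microarray slides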
[8] = FRG1 expression reporter modulators in myotubes – cell-based, C2C12 myotubes, firefly/Renilla luciferase, luminescence, FRG1 inhibition for FSHD, primary screen (AID 1084); conditions: FRG1 promoter luciferase, higher = more signal, called active from +8 up or from −8 down
[9] = small molecules captured by biotinylated probe aFST – biochemical, small-molecule microarray, fluorescence 635/667, stem cell growth factor project, primary screen (AID 1086); conditions: higher = more signal;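 also: score merges 667 nm fluorescence with signal-to-noise of each printed compound spot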
[10] = binders of probe aHhip on microarray, primary screen, stem cell growth factor project, biochemical, small-molecule microarray, fluorescence 635/667 (AID 1087); conditions: higher = more signal;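 also: score merges spot fluorescence at 667nm with spot signal to noise ratio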
[11] = tested on: PRMT1 (protein arginine N-methyltransferase 1); test: small molecules binding arginine methyltransferase PRMT1 – biochemical, small-molecule microarray, 635 nm fluorescence, primary screen (AID 1088); conditions: higher = more signal;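 also: binding of Prmt1 protein to compounds spotted on small-molecule microarray slides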
[12] = growth effects on S. cerevisiae YJM789 – YJM789 clinical isolate, OD600, 24 h, basal, primary screen (AID 1089); conditions: higher = more signal, called active from +8 up or from −8 down;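 also: growth of clinical yeast isolate S. cerevisiae YJM 789 seeded 1000 cells per well; test concentration not given here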
[13] = S. pombe growth modifiers, basal conditions – strain 972, OD600, 24 h, no modulator, primary screen (AID 1090);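 also: basal condition with compound alone and no growth modifier present; test concentration not given here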; conditions: S. pombe 972 growth, higher = more signal, called active from +8 up or from −8 down
[14] = budding yeast growth modifiers under rapamycin – strain BY4716, OD600, 96 h, primary screen (AID 1091); also: test concentration not given here; conditions: S. cerevisiae BY4716 + rapamycin, higher = more signal, called active from +8 up or from −8 down
[15] = target: Torsin-1A-interacting protein 2 (Homo sapiens) (UniProt Q8NFQ8); test: small molecules binding lysate-expressed LULL1 – cell lysate, human LULL1 lysate, 635/667 nm fluorescence, primary screen (AID 1092); conditions: small-molecule microarray, hLULL1 lysate binding, 635 nm fluorescence; higher = more signal;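 also: probe is lysate of COS7 cells overexpressing human LULL1; score merges per-feature 667 nm fluorescence with signal-to-noise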
[16] = optical density change of DRC41 E. coli – strain DRC41, OD650, 24 h, E. coli filamentation project, primary screen (AID 1093);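 also: MC1000 strain lacking acrAB efflux and sulA so SOS filamentation is blocked; test concentration not given here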; conditions: E. coli DRC41 growth, higher = more signal, called active from +8 up or from −8 down
[17] = probe aLefty2 binding to arrayed compounds – biochemical, biotinylated probe, 635/667 nm fluorescence, primary screen (AID 1094); conditions: small-molecule microarray, higher = more signal;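 also: score merges spot fluorescence near 667 nm with spot signal-to-noise ratio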
[18] = tested on: Noggin (protein binding on small-molecule microarray); test: small molecules binding Noggin protein – biochemical, 635/667 nm fluorescence, primary screen (AID 1095); conditions: 635 nm fluorescence, higher = more signal;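 also: score merges 667 nm feature fluorescence with signal to noise over triplicate slides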
[19] = target: Neurogenic locus notch homolog protein 3 (Homo sapiens) (UniProt Q9UM47); test: small molecules binding NOTCH3 protein – biochemical, 635/667 nm fluorescence, primary screen (AID 1096); conditions: small-molecule microarray, 635 nm fluorescence, higher = more signal
[20] = probe aEGFR binding to arrayed compounds – biochemical, biotinylated probe, 635/667 nm fluorescence, primary screen (AID 1097); conditions: small-molecule microarray, higher = more signal;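 also: probe is a biotinylated anti-EGFR antibody binding compounds printed on slides; score combines fluorescence near 667 nm and signal to noise of each spot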

Chain of Neurogenic locus notch homolog protein 3 (Homo sapiens) (Q9UM47 whole entry, looked up): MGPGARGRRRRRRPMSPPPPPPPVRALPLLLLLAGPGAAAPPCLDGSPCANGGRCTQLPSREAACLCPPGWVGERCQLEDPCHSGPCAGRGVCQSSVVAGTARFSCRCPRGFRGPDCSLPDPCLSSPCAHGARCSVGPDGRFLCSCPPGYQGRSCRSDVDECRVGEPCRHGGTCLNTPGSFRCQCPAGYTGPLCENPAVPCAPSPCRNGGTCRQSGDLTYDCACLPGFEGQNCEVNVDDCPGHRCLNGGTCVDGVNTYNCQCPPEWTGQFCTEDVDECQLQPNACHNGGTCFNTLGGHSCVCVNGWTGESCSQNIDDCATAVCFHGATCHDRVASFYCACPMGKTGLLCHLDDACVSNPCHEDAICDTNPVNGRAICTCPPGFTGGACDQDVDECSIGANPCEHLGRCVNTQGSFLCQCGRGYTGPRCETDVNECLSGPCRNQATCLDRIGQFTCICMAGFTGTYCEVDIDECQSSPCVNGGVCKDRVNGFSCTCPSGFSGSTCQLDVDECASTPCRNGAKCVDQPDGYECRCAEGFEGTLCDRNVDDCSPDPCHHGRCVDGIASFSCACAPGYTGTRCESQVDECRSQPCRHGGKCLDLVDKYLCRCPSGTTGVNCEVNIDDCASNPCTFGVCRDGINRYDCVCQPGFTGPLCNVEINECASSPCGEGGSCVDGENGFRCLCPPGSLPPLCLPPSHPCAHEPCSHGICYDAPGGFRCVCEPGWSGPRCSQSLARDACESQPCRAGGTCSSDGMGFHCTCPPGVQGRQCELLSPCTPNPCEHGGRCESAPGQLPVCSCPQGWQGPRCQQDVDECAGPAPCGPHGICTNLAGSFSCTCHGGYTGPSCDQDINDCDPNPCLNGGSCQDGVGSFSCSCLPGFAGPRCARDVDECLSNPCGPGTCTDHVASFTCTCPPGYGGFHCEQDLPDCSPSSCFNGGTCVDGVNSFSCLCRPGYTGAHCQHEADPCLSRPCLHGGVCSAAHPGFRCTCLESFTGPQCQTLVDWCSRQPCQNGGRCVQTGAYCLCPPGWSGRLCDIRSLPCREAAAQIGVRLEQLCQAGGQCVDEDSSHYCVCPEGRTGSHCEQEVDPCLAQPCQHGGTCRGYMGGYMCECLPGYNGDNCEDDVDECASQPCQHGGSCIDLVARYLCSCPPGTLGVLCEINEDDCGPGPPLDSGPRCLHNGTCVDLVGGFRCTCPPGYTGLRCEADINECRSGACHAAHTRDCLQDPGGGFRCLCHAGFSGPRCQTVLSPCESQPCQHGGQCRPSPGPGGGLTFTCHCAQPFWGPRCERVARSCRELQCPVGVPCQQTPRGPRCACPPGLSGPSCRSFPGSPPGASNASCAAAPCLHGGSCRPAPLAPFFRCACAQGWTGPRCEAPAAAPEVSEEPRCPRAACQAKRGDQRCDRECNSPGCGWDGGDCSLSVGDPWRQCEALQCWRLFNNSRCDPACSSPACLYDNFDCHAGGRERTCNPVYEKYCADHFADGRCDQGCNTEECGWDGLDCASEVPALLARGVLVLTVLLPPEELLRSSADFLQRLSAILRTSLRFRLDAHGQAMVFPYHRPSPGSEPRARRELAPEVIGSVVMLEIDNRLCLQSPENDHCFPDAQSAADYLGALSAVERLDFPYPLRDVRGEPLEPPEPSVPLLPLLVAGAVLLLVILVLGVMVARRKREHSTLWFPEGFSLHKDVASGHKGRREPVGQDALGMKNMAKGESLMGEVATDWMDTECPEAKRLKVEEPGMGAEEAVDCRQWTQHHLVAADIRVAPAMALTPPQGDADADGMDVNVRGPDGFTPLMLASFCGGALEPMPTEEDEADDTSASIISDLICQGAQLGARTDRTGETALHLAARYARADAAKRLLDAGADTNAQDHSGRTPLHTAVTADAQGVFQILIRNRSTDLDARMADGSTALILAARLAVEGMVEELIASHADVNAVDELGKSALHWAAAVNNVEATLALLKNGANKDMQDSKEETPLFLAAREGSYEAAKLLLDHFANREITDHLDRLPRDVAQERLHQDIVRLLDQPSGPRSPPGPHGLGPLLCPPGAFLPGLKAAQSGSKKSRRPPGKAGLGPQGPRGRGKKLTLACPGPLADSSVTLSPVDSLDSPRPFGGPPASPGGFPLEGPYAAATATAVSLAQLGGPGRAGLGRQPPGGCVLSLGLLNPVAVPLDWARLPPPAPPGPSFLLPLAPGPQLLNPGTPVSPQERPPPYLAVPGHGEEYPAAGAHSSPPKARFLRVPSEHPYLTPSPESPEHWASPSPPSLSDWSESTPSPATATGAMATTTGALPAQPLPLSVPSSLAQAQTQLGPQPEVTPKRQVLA
Chain of Torsin-1A-interacting protein 2 (Homo sapiens) (Q8NFQ8 whole entry, looked up): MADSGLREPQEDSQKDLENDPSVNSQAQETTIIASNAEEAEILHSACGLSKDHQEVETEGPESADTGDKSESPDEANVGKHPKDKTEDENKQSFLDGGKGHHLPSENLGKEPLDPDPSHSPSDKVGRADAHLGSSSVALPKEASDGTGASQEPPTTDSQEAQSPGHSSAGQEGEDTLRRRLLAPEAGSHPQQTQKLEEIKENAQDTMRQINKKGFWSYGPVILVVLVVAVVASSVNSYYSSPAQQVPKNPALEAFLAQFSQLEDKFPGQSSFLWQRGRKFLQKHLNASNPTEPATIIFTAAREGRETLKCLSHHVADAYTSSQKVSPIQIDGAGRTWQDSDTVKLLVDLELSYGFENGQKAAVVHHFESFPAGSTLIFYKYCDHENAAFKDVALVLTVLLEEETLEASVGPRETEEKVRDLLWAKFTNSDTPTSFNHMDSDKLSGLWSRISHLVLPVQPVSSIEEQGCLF
Chain of Pro-neuregulin-1, membrane-bound isoform (Homo sapiens) (Q02297 whole entry, looked up, the tested form may be a part, canonical isoform): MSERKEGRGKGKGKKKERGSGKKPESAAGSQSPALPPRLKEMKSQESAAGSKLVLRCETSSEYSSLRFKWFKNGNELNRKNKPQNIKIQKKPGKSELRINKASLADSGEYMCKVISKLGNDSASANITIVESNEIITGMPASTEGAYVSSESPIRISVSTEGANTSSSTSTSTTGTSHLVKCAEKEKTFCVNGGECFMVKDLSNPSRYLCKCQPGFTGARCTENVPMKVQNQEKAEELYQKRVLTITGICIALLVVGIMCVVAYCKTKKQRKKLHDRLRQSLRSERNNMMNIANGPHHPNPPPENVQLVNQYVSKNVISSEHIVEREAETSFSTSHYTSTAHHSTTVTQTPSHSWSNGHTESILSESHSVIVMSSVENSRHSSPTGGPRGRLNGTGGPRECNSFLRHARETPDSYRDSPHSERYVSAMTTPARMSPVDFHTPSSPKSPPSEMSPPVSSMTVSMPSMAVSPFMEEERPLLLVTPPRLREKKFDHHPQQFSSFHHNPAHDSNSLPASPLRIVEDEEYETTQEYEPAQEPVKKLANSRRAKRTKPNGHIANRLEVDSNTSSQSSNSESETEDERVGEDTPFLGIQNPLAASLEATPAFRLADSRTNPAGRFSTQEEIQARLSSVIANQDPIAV

Row | SMILES | composite z-score [1] | composite z-score [2] | composite z-score [3] | composite z-score [4] | composite z-score [5] | composite z-score [6] | composite z-score [7] | z-score [8] | composite z-score [9] | composite z-score [10] | composite z-score [11] | z-score [12] | z-score [13] | z-score [14] | composite z-score [15] | z-score [16] | composite z-score [17] | composite z-score [18] | composite z-score [19] | composite z-score [20]
1 | CC(CCN1CCc2nc(-c3ccccc3)c(-c3ccccc3)cc2C1)=NOC[C@@H](O)[C@H]1O[C@@H]2OC(C)(C)O[C@@H]2[C@H]1O | -0.621 | 0.59 | -0.085 | 0.455 | 0.331 | 0.609 | 0.676 | 1.54 (inactive) | 0.319 | 0.0139 | 1.53 | -0.987 (inactive) | -4.63 (inactive) | -4.56 (inactive) | 1.78 | 1.23 (inactive) | -0.342 | 0.449 | 0.41 | -0.0409
2 | CCC1=NOC(CCC2CC(OC(=O)NCc3cccc4c3OCO4)CC3(CCCC(COC(=O)NCCc4ccccc4OC)O3)O2)C1 (stereo not given) | -0.173 | 0.13 | -0.0466 | 0.504 | 0.608 | 0.796 | 0.793 | 1.02 (inactive) | 0.243 | -0.151 | 1.26 | -0.873 (inactive) | 0.168 (inactive) | 0.327 (inactive) | 2.38 | 1.11 (inactive) | -0.099 | 0.079 | 0.53 | -0.0424
3 | C[C@H]1CC[C@H]2C(=O)O[C@H](COc3ccc(C(C)(C)C)cc3)CN2[C@@H]1c1ccc(Br)cc1 | -0.135 | 0.169 | -0.053 | -0.0634 | -0.0332 | 0.724 | -0.536 | -0.0935 (inactive) | 0.125 | -0.371 | 0.27 | -0.364 (inactive) | -0.725 (inactive) | 0.474 (inactive) | 0.55 | -0.535 (inactive) | 0.0056 | -0.0084 | -0.164 | -0.143
4 | COC(=O)CC=C[C@@H](C)[C@@H](C=NO[C@H](C)c1cn([C@H](CO)Cc2ccccc2)nn1)OC | -0.42 | 0.44 | -0.0867 | 0.257 | -0.0484 | -0.0545 | 0.516 | 0.0621 (inactive) | 0.0782 | 0.189 | 1.14 | -0.14 (inactive) | -0.617 (inactive) | -0.0624 (inactive) | 0.169 | 0.0673 (inactive) | -0.12 | 1.37 | 0.614 | 0.0556
5 | COc1ccc(O[C@H]2C=C[C@@H](c3ccccc3)O[C@@H]2CON=C(C)C)cc1 | 0.332 | -0.0694 | 0.0333 | -0.531 | -0.286 | 0.112 | -0.0241 | 0.359 (inactive) | -0.195 | 0.107 | -0.818 | 0.278 (inactive) | -2.91 (inactive) | 0.0212 (inactive) | -0.222 | 0.511 (inactive) | 0.175 | -0.0668 | -0.943 | 0.0102
6 | COC(=O)CC=C[C@@H](C)[C@@H](C=NO[C@@H](C)c1cc(-c2c(C)cc(C)cc2C)no1)NS(=O)(=O)c1ccc(C)cc1 | 1.38 | -0.498 | -0.144 | -1.29 | -1.06 | -0.647 | -0.631 | 0.295 (inactive) | -0.176 | -0.236 | -0.84 | -0.0649 (inactive) | 0.679 (inactive) | 0.905 (inactive) | -0.227 | -0.881 (inactive) | 0.0221 | -2.2 | -2.03 | -0.224
7 | CCCNC(=O)OC[C@H]1O[C@H](CCON=Cc2ccc(C(=O)N3[C@H](c4ccc(C)cc4)[C@@H](C)CC[C@H]3C(=O)OC)cc2)C=C[C@@H]1Oc1ccc(OC)cc1 | -0.52 | 0.304 | -0.173 | 0.335 | 0.458 | 0.448 | 0.51 | 0.868 (inactive) | 0.598 | -0.102 | 1.15 | 0.0299 (inactive) | 1.68 (inactive) | 1.25 (inactive) | 1.02 | 0.215 (inactive) | -0.263 | 1.03 | 0.607 | -0.307
8 | CC(=O)O[C@H]1C2=CO[C@H](C)[C@H]3[C@H]4C5=C([C@H](O)[C@H]6O[C@H]6C5=O)[C@H](OC4C)[C@@]23C(=O)[C@@H]2O[C@@H]21 (stereo not given in full) | -0.186 | 0.0382 | -0.0724 | 0.705 | 0.673 | 0.435 | 1.01 | -3.35 (inactive) | 0.163 | 0.154 | 0.593 | 0.116 (inactive) | 0.197 (inactive) | 0.0253 (inactive) | 0.946 | -0.681 (inactive) | -0.299 | 0.433 | 0.392 | -0.0047
9 | O=C(NN=C1C[C@@H](O)[C@@H](O)[C@@H]2[C@@H]3C(=O)N(C4CCCCC4)C(=O)[C@@H]3CC[C@H]12)OCc1ccccc1 | 1.01 | 0.553 | 0.0679 | 0.0977 | 1.1 | -0.131 | -0.287 | -0.242 (inactive) | 0.324 | -0.558 | -0.511 | 0.298 (inactive) | 0.267 (inactive) | 0.799 (inactive) | 0.352 | -0.0442 (inactive) | -0.0239 | -0.177 | -0.0963 | -0.0461
10 | CO[C@H]1COC(=O)[C@@H](C)COC(=O)[C@H](C)NC(=O)CC=C[C@H]1C | -0.451 | 1.18 | -0.0354 | 0.222 | 0.0126 | -0.521 | 0.734 | -0.53 (inactive) | 0.101 | -0.0557 | 1.23 | 0.508 (inactive) | 0.0971 (inactive) | -0.431 (inactive) | 0.0586 | 0.414 (inactive) | -0.212 | 1.64 | 0.195 | 0.0673
